# Reference: PubChem BioAssay (Tox21)
# The source made the active and inactive calls. Calls come from the whole dose curve; as a rule, active = well fitted activation curve with a large enough effect in the repeat runs; inconclusive = weak or mixed curves; inactive = flat fitted curve, though single readings scatter.
# Experiment: Caspase-3/7 induction in CHO-K1 cells by small molecules, qHTS assay (AID 1346980); note: nearly all actives have a fitted effect of over 15% in size
# Conditions: CHO-K1 caspase-3/7 induction, Caspase-Glo luminescence, 17 h; series mostly up to 92.4 µM
# Excerpt: National Center for Advancing Translational Sciences [NCATS]
# NIH Chemical Genomics Center [NCGC]
# U.S. Environmental Protection Agency [EPA]
# National Institutes of Environmental Health Sciences [NIEHS]
# National Toxicology Program [NTP]
# Apoptosis is a process of programmed cell death and plays a central role in the development of multicellular organisms. It is a highly regulated process and induces cell death by activating caspases, which are the members of cysteine aspartic acid-specific protease (caspase) family. Caspases involved in apoptosis are classified by their mechanism of action as initiator caspases (caspase-2, -8, -9 and -10) and executioner caspases (caspase-3, -6, and -7). Inhibition of apoptosis results in number of cancers, autoimmune diseases, inflammatory diseases and viral infection. To identify small molecule compounds that induce apoptosis, a homogeneous, luminescent Caspase-Glo 3/7 assay was used. Wild type CHO-K1 cells were used to screen Tox21 libraries for identifying caspase-3/7 activity inducers.
# CHO-K1 cells were dispensed at 1,500 per well in 5uL of culture medium into white solid bottom 1536-well plates (Corning Life Sciences, Corning, NY) using a Multidrop Combi (Thermo Scientific, Waltham, MA) dispenser. The assay plates were incubated at 37 C and 5% CO2 for 5hr, and then 23nL of compounds dissolved in DMSO and positive control were transferred using a Pintool station (Wako, San Diego, CA). The assay plates were incubated at 37C and 5% CO2 for 17hr. For caspase-3/7 activity read, 4uL of Caspase-Glo 3/7 reagent (Promega Corporation, Madison, WI) was added to each well of the assay plates using Flying Reagent Dispenser (FRD, Aurora Discovery, San Diego, CA) and incubated the assay plates at room temperature for 30min. The luminescence signal was quantified using a ViewLux plate reader (Perkin Elmer, Shelton, CT).
row,SMILES,outcome
1,O=C(NC(=O)c1c(F)cccc1F)Nc1cc(Cl)c(OC(F)(F)C(F)C(F)(F)F)cc1Cl (stereo not given),inactive
2,CCc1cccc(C)c1N(C(=O)CCl)C(C)COC (stereo not given),inactive
3,CCCN(CCC)N=O,inactive
4,CCCC1COC(Cn2cncn2)(c2ccc(Cl)cc2Cl)O1 (stereo not given),inactive
5,Cc1cc(-c2cc(C)c(N)c(C)c2)cc(C)c1N,inactive
6,BrCCBr,inactive
7,Clc1ccc(Cl)cc1,inactive
8,CCCCCCCCCCCC#N,inactive
9,Nc1ccccc1C(=O)O,inactive
10,Oc1ccccc1Cl,inactive
11,Cn1cc(-c2ccccc2)c(=O)c(-c2cccc(C(F)(F)F)c2)c1,inactive
12,COc1ccc2c3c1O[C@H]1[C@@H](O)C=C[C@H]4[C@@H](C2)N(C)CC[C@@]341,inactive
13,c1ccc2c(c1)Oc1ccccc1O2,inactive
14,C#CCN(C)[C@H](C)Cc1ccccc1,inactive
15,CC(C)(C)C(O)(CCc1ccc(Cl)cc1)Cn1cncn1 (stereo not given),inactive
16,CC(Br)C(=O)O (stereo not given),inactive
17,C=C(C)CCl,inactive
18,Cc1ccc(N)cc1N,inactive
19,CC(C)C#N,inactive
20,Cc1[nH]c(=O)n(C(C)(C)C)c(=O)c1Cl,inactive

row,SMILES,outcome
1,O=c1[nH]c2ccccc2c(=O)o1,inactive
2,C=CCO,inactive
3,c1cc2c3c(cccc3c1)CC2,inactive
4,[N-]=[N+]=[N-],inactive
5,NCC(O)c1ccc(O)cc1 (stereo not given),inactive
6,O=C(O)c1ccccn1,inactive
7,O=c1[nH]c(=O)[nH]c(=O)[nH]1,inactive
8,Cc1ccc(N)cc1Cl,inactive
9,O=c1ccc(=O)[nH][nH]1,inactive
10,Nc1ccc(Oc2ccc(N)cc2)cc1,inactive
11,CN(N=O)c1ccccc1,inactive
12,Cc1cccc([N+](=O)[O-])c1,inactive
13,CC1OC(C)OC(C)O1 (stereo not given),inactive
14,OC(O)C(Cl)(Cl)Cl,inactive
15,CC(C)NC(=O)N1CC(=O)N(c2cc(Cl)cc(Cl)c2)C1=O,inactive
16,COP(N)(=O)SC (stereo not given),inactive
17,CC(C#N)CCC#N (stereo not given),inactive
18,CC(=O)C=C(C)C,inactive
19,CC1C=[C-]C=C1.[C-]#[O+].[C-]#[O+].[C-]#[O+].[Mn],inactive
20,Nc1ccc(Br)cc1,inactive
